High-throughput results as filed in PubChem BioAssay.
ATG4B inh: ATG4B (human) cysteine protease inhibition. inhibition, % at 8.33 µM. 0.51% of 340,000 active. Q9Y4P1. AID 504462. ATG4B cleavage of LC3-PLA2, NBD-HPC fluorescence, 1 h; in the data active means inhibition above about 40%
Target sequence (Q9Y4P1 whole entry, looked up): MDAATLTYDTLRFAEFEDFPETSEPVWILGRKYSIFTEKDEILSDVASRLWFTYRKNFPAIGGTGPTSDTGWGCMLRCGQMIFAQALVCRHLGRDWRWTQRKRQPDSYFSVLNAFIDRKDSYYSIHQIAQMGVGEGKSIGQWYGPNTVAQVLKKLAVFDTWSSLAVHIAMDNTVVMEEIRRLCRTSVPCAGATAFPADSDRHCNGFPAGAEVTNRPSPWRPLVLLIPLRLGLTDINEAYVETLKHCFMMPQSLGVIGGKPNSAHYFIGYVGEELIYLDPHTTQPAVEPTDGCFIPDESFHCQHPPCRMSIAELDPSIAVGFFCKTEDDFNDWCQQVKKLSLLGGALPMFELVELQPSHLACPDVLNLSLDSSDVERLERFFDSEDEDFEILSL
SKN-1 block: C. elegans SKN-1 inhibition. C. elegans VP596 Pgst-4::GFP/RFP ratio, acrylamide-induced, 24 h. inhibition, % at 21.8 µM. 0.49% of 360,000 active;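 active means interference check ratio from 0.5 to 1.5 plus GFP to RFP signal ratio inhibition reaching or exceeding a fixed threshold, cut at about 30% in these data, passing the limit was not always enough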
MPTP inh: blocks calcium-induced mitochondrial swelling. inhibition, % at 10 µM. isolated mouse mitochondria, Ca2+ swelling absorbance, 30 min. 1.4% of 360,000 active. AID 602449;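 active means inhibition of 50% or more, scaled per plate between neutral and stimulator controls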
F508del corr: CFTR F508del correction in bronchial cells; 0.36% of 350,000 active; activity (quench increase), % at 7.58 µM; AID 720511; CFBE cells, YFP halide quenching; stimulated with forskolin plus potentiator P3; % fluorescence drop versus neutral controls;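 active means mean added fluorescence quench of at least 8% versus neutral control, with both replicates also reaching 8%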;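 further: cells transiently co-express mutant CFTR-F508del with the halide-sensitive YFP; corrector assay measuring rescue of mutant channel to the surface after 24 h compound exposure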
CendR NRP1 mod: alters CendR peptide binding to human NRP-1; FAM-RPARPAR peptide binding to NRP-1, fluorescence polarization; O14786; 0.85% of 360,000 active; inhibition, % at 25 µM;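 active means inhibition or corrected inhibition above about 18%, plus a signal ratio from 0.5 to 1.5, limit read from the data, passing the limit was not always enough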
Numbers stand for hits; - = inactive; . = not tested or not shown. A selection: hits, their analogues and other compounds. The true share with any hit is near 2.7%.

SMILES | ATG4B inh | SKN-1 block | MPTP inh | F508del corr | CendR NRP1 mod
CCC(C)NS(=O)(=O)c1ccc(S(=O)(=O)N(CC(=O)Nc2ccccc2)Cc2ccco2)cc1 (stereo not drawn) | - | - | - | . | -
C#CCOCCOCCOCCNc1nc(N2CCN(C(=O)CCCCCCCCCCNC(=O)[C@@H](CCSC)n3cc(CCO)nn3)CC2)nc(N2CCN(C(=O)CCCCCCCCCCNC(=O)[C@H]([C@@H](C)CC)n3cc(CCCCCN)nn3)CC2)n1 | 45.1 | . | . | . | .
CCOc1cc(/C=C2\N=C(SC)SC2=O)cc([N+](=O)[O-])c1OC(C)=O | - | - | - | . | -
Cc1cc(NC(=O)C(C)SCC(=O)OC(C)C(=O)Nc2ccccc2C)no1 (stereo not drawn) | - | - | - | - | -
Cc1cccc(COc2ccc(S(=O)(=O)N3CCOCC3)cc2[N+](=O)[O-])c1 | - | - | - | - | 20
C[C@@H]1CN([C@@H](C)CO)C(=O)c2cc(C#CC3CCCCC3)cnc2O[C@H]1CN(C)C(=O)C1CCCCC1 | . | . | . | - | .
O=c1c(-c2ccc(Br)cc2)coc2c(CN3CCCCC3)c(O)ccc12 | - | - | - | - | -
COc1ccccc1-c1ccc2c(c1)O[C@@H](CN(C)CC1CCOCC1)[C@H](C)CN([C@H](C)CO)S2(=O)=O | . | . | . | - | .
CC(C)NC(=O)C1(C)CSCC(=O)N1CCCN1CCOCC1 (stereo not drawn) | . | 35.4 | - | - | -
CCOc1ccc(CCN2C(=S)N([C@@H](Cc3ccccc3)CN3CCC[C@@H]3CN3C(=S)NC[C@@H]3Cc3ccc(O)cc3)C[C@@H]2CC(C)C)cc1 | . | - | - | - | 19
O=[N+]([O-])c1ccc(CN2CCN(c3ccccc3)CC2)o1 | - | - | - | - | 28
O=S(=O)(NC[C@H]1N[C@H](CO)[C@H]1c1ccccc1)c1ccccc1 | . | . | . | - | .
C/C(=C\C(=O)c1ccccc1)NCc1ccc(F)cc1 | - | 33.4 | - | . | -
CCCNC(=O)c1cc(C)no1 | - | - | - | . | 25
CC(C)Oc1ccc(F)cc1-c1cc(C(=O)NCc2ccc(F)cc2)[nH]n1 | . | - | - | - | 27.4
Cc1noc(C)c1S(=O)(=O)N(C)C[C@H]1OCCCC[C@@H](C)Oc2ccc(NS(=O)(=O)c3cn(C)cn3)cc2C(=O)N([C@H](C)CO)C[C@@H]1C | . | - | - | - | 26
O=C1NC[C@H](Cc2ccccc2)N(C[C@@H]2CCCN2C[C@H](Cc2ccc(O)cc2)N2C[C@H](Cc3ccccc3)N(CC3CCCCCC3)C(=O)C2=O)C1=O | . | 37 | - | - | -
O=C1CC(N2CCN(Cc3ccc4c(c3)OCO4)CC2)C(=O)N1c1cccc(Cl)c1 (stereo not drawn) | - | - | - | . | 37
Fc1ccc2nc(Nc3ccccc3)sc2c1 | - | - | - | - | -
O=C([C@@H]1[C@@H](CO)[C@@H]2Cn3c(ccc(C4=CCCCC4)c3=O)[C@H]1N2Cc1nccs1)N1CCOCC1 | . | . | . | - | .
C#CCCOC(=O)N1C2=NC(C(=O)OC)=C(C(=O)OC)[C@@H]3N(C)c4ccccc4[C@]23C[C@H]1CO | - | - | - | - | 26.1
COCC(=O)N(C)C[C@H]1Oc2cc(C#CCC(C)C)ccc2S(=O)(=O)N([C@@H](C)CO)C[C@@H]1C | . | . | . | - | .
Clc1ccccc1-c1ccc(CN2CCN(c3ccccc3)CC2)o1 | . | 38 | - | . | -
COc1cccc(-c2ccc(C3[C@@H]4CN(S(=O)(=O)c5cn(C)cn5)C[C@H]3N4)cc2)c1 (stereo partly drawn) | . | . | . | - | .
O=C(/C=C/c1ccc(O)c(O)c1)c1ccc(S(=O)(=O)N2CCCCCC2)cc1 | - | - | - | . | 22
SMILES | ATG4B inh | SKN-1 block | MPTP inh | F508del corr | CendR NRP1 mod
CSc1ccccc1NC(=O)CN(C)CC(=O)Nc1ccccc1N1CCOCC1 | - | - | - | - | -
C[C@H]1CCCCO[C@H](CN(C)C(=O)Cc2ccccc2)[C@@H](C)CN([C@@H](C)CO)C(=O)c2cc(N(C)C)ccc2O1 | . | . | . | 10.8 | .
C[C@H]1CN([C@@H](C)CO)C(=O)Cc2cc(NC(=O)c3ccncc3)ccc2O[C@@H]1CN(C)C(=O)Nc1ccc(C(F)(F)F)cc1 | . | . | . | - | .
O=C1/C(=C/c2ccc(N3CCOCC3)o2)SC(=Nc2ccccc2)N1CCc1c[nH]c2ccccc12 | - | - | - | . | -
CCS(=O)(=O)Nc1ccc2c(c1)C(=O)N(C)C[C@@H](OC)[C@H](C)CN(CC1CCCC1)[C@@H](C)CO2 | . | . | . | - | .
Cc1ccc(CNC(=O)COC(=O)c2ccc(S(=O)(=O)N(C)C)cc2)cc1 | - | - | - | 8.1 | -
COC1(OC)N=C(N)C2(C#N)C(c3ccc(F)cc3)C12C#N (stereo not drawn) | - | - | - | . | 31
COc1cccc(NC(=O)N2C[C@@H](O)COC[C@H]3O[C@H](CC(=O)NCc4ccccc4F)CC[C@@H]32)c1 | . | . | . | - | .
COc1ccc(S(=O)(=O)Nc2cccc3c2O[C@@H](CN(C)Cc2ccc4c(c2)OCO4)[C@@H](C)CN([C@H](C)CO)C3=O)cc1 | . | . | . | - | .
Cc1ccccc1NC(=O)COC(=O)CCc1ccccc1 | - | - | - | . | -
C[C@H]1CN([C@@H](C)CO)C(=O)c2cc(NC(=O)C3CCCCC3)ccc2O[C@H]1CN(C)CC1CC1 | . | . | . | - | .
